Results from PubChem BioAssay (EPA / NIEHS).
“And” between values parts separate entries of the source, which are not always exact repeats. Equal entries are not always repeated. The source made the active and inactive calls. The calls were made as follows: active = hit-call score of the fitted dose curve at least 0.9, where 1 is the maximum; inactive = score below 0.9.

Assay: BSK_3C_SRB: Viability Assessment in the BioMAP Diversity Plus: 3C Assay (AID 2283023);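 also: fitted both ways against DMSO so a hit may be signal rise or drop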
Details: primary human endothelial cells (HUVEC)
Method: BSK_3C is a cell-based, multiplexed-readout assay that uses umbilical vein endothelium, a human vascular primary cell, with measurements taken at 24 hours after chemical dosing in a 96-well plate.BSK_3C_SRB is an assay component measured in the BSK_3C assay. It measures 0.1% sulforhodamine related to cell death using Sulforhodamine staining technology.Data from the assay component BSK_3C_SRB was analyzed into 1 assay endpoint. This assay endpoint, BSK_3C_SRB, was analyzed with bidirectional fitting relative to DMSO as the negative control and baseline of activity. Using a type of viability reporter, gain or loss-of-signal activity can be used to understand changes in the signaling. Furthermore, this assay endpoint can be referred to as a primary readout, because this assay has produced multiple assay endpoints where this one serves a signaling function. To generalize the intended target to other relatable targets, this assay endpoint is annotated to the cell morphology intended target family, where the subfamily is cell conformation.
The levels of cell surface (or secreted, indicated by the prefix "s") biomarker endpoints were measured by ELISA. Overt cytotoxicity to cells in confluent adherent cultures (all systems other than the BT system) was assessed by measuring total protein levels using sulforhodamine B (SRB) staining in parallel cultures at the time of biomarker measurements, indicated as SRB endpoints. For proliferation assays for adherent cell types, individual cell types are cultured at sub-confluence and relative cell numbers quantified by SRB staining at time points optimized for each system (48 h: 3C and CASM3C systems; 72 h: BT and HDF3CGF systems; 96 h: SAg system). SRB was performed by staining cells with 0.1% SRB after fixation with 10% TCA and reading wells at 560 nm.Viability and proliferation of PBMC (T cells) was quantified by Alamar Blue reduction for the SAg and BT systems. For PBMC viability (referred to as PBMC Cytotoxicity within the assay endpoint names), cells were plated (75,000/well in a 96-well plate) and then chemical samples added for 1 h before addition of activators, SEB and TSST-1 (20 ng/mL final concentration each). Cells were incubated for 90 h. Then, Alamar Blue (20 uL/well) (Invitrogen, Cat DAL1100) was added for 6 h, and the plates were read with a fluorescence microplate reader at 546/580 nm (excitation/emission). For PBMC proliferation, cells were plated and activated as above but incubated for only 16 h prior to addition of Alamar Blue. Plates were read after 6 h.

Compound | outcome | AC50
CC(CN=Cc1ccccc1O)N=Cc1ccccc1O (stereo not given) | inactive | 
c1ccc(Oc2ccccc2)cc1 |  | 30 µM (active)
O=C1OC[C@H](Cc2cccc(O)c2)[C@H]1Cc1cccc(O)c1 | inactive | 
CC(C)(N=C=O)c1cccc(C(C)(C)N=C=O)c1 | inactive | 
CC(C)(C)CC(C)(C)c1ccc(OCCOCC[N+](C)(C)Cc2ccccc2)cc1 |  | 4.62 µM (active)
CCOC(=O)C(C#N)=C(c1ccccc1)c1ccccc1 |  | 25.6 µM (active) and 20 µM (active)
Clc1cc(Cl)c(-c2c(Cl)c(Cl)cc(Cl)c2Cl)cc1Cl |  | 15.8 µM (active)
C=C(C)[C@H]1CC=C(C)C(=O)C1 | inactive | 
CN(C)C(=O)Nc1ccc(Oc2ccc(Cl)cc2)cc1 | inactive | 
C[C@@H]1CCN(C(=O)[C@H](CCCN=C(N)N)NS(=O)(=O)c2cccc3c2NC[C@H](C)C3)[C@@H](C(=O)O)C1 | inactive | 
c1ccc2cc(Nc3ccc(Nc4ccc5ccccc5c4)cc3)ccc2c1 | inactive | 
CN(c1nccc(=O)[nH]1)C1CCN(c2nc3ccccc3n2Cc2ccc(F)cc2)CC1 | inactive | 
CCCCOC(=O)CCCCCCCC(=O)OCCCC | inactive | 
CC(C=O)Cc1ccc(C(C)(C)C)cc1 (stereo not given) |  | 31.2 µM (active)
CSCCC=O | inactive | 
O=CN1CCOCC1 | inactive | 
Cc1cc(CCC(=O)OCCOCCOCCOC(=O)CCc2cc(C)c(O)c(C(C)(C)C)c2)cc(C(C)(C)C)c1O |  | 28.1 µM (active)
CN(C)C(=S)SC(=S)N(C)C |  | 19.9 µM (active)
C=C(C)C(=O)OCCOCCOCCOC(=O)C(=C)C | inactive | 
CC=Cc1ccc(OCC)c(O)c1 | inactive | 

Compound | outcome | AC50
CC1(C)CCC[C@]2(C)[C@H]3CCO[C@]3(C)CC[C@@H]12 |  | 34.9 µM (active) and 39.2 µM (active)
COc1ccc(OC)c(N=Nc2c(O)ccc3ccccc23)c1 | inactive | 
IC(I)I | inactive | 
CCCCCCC(CO)CCCC (stereo not given) | inactive | 
CS(=O)(=O)c1ccc(C2=C(c3ccccc3)C(=O)OC2)cc1 | inactive | 
Oc1c(Cl)cc(Cl)c(Cl)c1Cc1c(O)c(Cl)cc(Cl)c1Cl |  | 5.1 µM (active)
C1=CC2C3C=CC(C3)C2C1 (stereo not given) | inactive | 
COc1ccc(CCN2CCC(Nc3nc4ccccc4n3Cc3ccc(F)cc3)CC2)cc1 |  | 2.41 µM (active)
CCC(C)c1cc([N+](=O)[O-])cc([N+](=O)[O-])c1OC(=O)OC(C)C (stereo not given) |  | 14.1 µM (active)
CCCCCC(C=O)=Cc1ccccc1 |  | 33.1 µM (active)
O=C1OC2(c3ccccc31)c1ccc(O)c(Br)c1Oc1c2ccc(O)c1Br | inactive | 
CS(=O)(=O)OCCCCOS(C)(=O)=O | inactive | 
c1ccc(CCc2ccccc2)cc1 |  | 30.5 µM (active)
CC(=O)C1(C)CC2=C(CCCC2(C)C)CC1C (stereo not given) |  | 8.86 µM (active)
CC(=O)Nc1ccc(C(=O)CCl)cc1 |  | 9.52 µM (active)
C=CC(C)(O)CCC=C(C)C (stereo not given) | inactive | 
CC(=O)c1c(C)c([N+](=O)[O-])c(C(C)(C)C)c([N+](=O)[O-])c1C | inactive | 
O=C(Nc1ccc2c(O)c(N=Nc3ccc(N=Nc4ccc(S(=O)(=O)O)cc4)cc3)c(S(=O)(=O)O)cc2c1)c1ccccc1 | inactive | 
C=C(C)C(=O)OCCOCCOCCOCCOC(=O)C(=C)C | inactive | 
O=C1c2ccccc2C(=O)c2c(O)ccc(O)c21 | inactive | 
